“And” between values parts separate entries of the source, which are not always exact repeats. Equal values may be shown once. Inconclusive results are not listed. The source holds several records for some structures; these can differ, active in one and inactive in another. The source made the active and inactive calls. Unless noted, calls follow the shape of the dose curve; as a rule, active = well fitted curve in the direction sought with a large enough effect; inconclusive = small, poorly fitted or top-dose-only effect, or another doubt; inactive = no such curve, though single readings can be large; an effect the other way counts as inactive or inconclusive.
What was measured:
[1] = biological target: Cytochrome P450 2C19 (Homo sapiens) (UniProt P33261); assay: qHTS Assay for Inhibitors and Substrates of Cytochrome P450 2C19 (AID 899); conditions: recombinant CYP2C19, luciferin-H EGE luminescence; series mostly up to 57.1 µM; also: nearly all actives have a fitted effect of over 60% in size; also: potency is read from the fitted curve at half-maximal effect
In short: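 Luminescence readout of luciferin formed from 10uM Luciferin-H EGE (KM level) by 5 nM CYP2C19 in 50mM KPO4. 60 min NADPH-driven reaction at 37C after 10 min compound preincubation; data scaled to 57uM ketoconazole inhibition.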

[2] = biological target: Pyruvate kinase (Leishmania mexicana) (UniProt Q27686); assay: qHTS Validation Assay for Inhibitors of Leishmania Mexicana Pyruvate Kinase (AID 945); also: potency is read from the fitted curve at half-maximal effect; conditions: purified L. mexicana pyruvate kinase, enzyme activity, E451W mutant enzyme; series mostly up to 57.5 µM
In short: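 Substrate mix (0.5 mM PEP, 0.1 mM ADP, 7 mM MgCl2, 50 mM KCl, pH 7.2 imidazole) received compound by pin tool, then 0.2 nM LmPYK E451W. After 1 h at room temperature, PKLight was added and luminescence measured.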

[3] = Confirmation and Secondary Assay for Modulators of Hemoglobin Beta Chain Splicing at IVS2 654 locus (AID 910); conditions: HeLa EGFP-654 splicing reporter, GFP fluorescence, 48 h; series mostly up to 46.1 µM;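 also: HeLa cells stably carrying EGFP split by mutant beta-globin IVS2-654 intron; per-well total GFP intensity by laser scanning cytometry after 2-day treatment; % of control where 0% means no effect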
In short: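 Readout: per-well total peak green fluorescence (488 nm ex, 500–520 nm em) from objects 5–250 µm, reflecting correct splicing of an EGFP-654 reporter. Compounds were applied for 2 days at 37 °C to overnight-plated HeLa EGFP-654 cells; controls were DMSO and 500 nM IVS2-654 PNA.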

[4] = qHTS Assay for Identification of Small Molecule Agonists for Thrombopoietin (TPO) Signaling Pathway (AID 917); conditions: TPO signaling pathway reporter cells, agonist qHTS, stimulated with TPO at its EC50; series mostly up to 38.5 µM; also: % is scaled to controls: 0 for no effect and ±100 for the full control effect
In short: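 Luciferase reporter (Glycoprotein IIb promoter) in IL-3-deprived Ba/F3 cells carrying human TPO receptor; compounds co-added with 26 pM TPO, incubated 24 h, 37 C. Steadylite luminescence measured after 10 min.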

[5] = Confirmation and Secondary Assay for Modulators of Hemoglobin Beta Chain Splicing at IVS2 705 locus (AID 930); conditions: HeLa EGFP-705 splicing reporter, GFP fluorescence, 48 h; series mostly up to 46.1 µM;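 also: HeLa cells stably expressing the EGFP-705 splicing reporter; GFP fluorescence per well restored by corrected splicing of the IVS2-705 intron in EGFP; % of control where 0% means no effect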
In short: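 HeLa EGFP-705 reporter; 500 cells/well, o/n 37C 5% CO2; cpd 2 d; 488 ex/500-520 em laser scan; total peak GFP intensity/well. Ref: 500 nM […] antisense PNA.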

[6] = biological target: Muscarinic acetylcholine receptor M1 (Rattus norvegicus) (UniProt P08482); assay: qHTS Assay for Antagonists of Acetylcholine Muscarinic M1 Receptor: Kinetic Measurement of Intracellular Calcium Response (AID 943); conditions: M1-expressing cells, kinetic intracellular calcium fluorescence; series mostly up to 35.3 µM; also: nearly all actives have a fitted effect of over 75% in size; also: potency is read from the fitted curve at half-maximal effect
In short: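 Antagonism is measured as inhibition of the carbachol-evoked calcium rise in CHO cells transfected with rat M1. Cells are dye-loaded, exposed to compound for 10 min, then stimulated with 100 nM carbachol (EC80).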

[7] = biological target: Muscarinic acetylcholine receptor M1 (Rattus norvegicus) (UniProt P08482); assay: qHTS Assay for Antagonists of Acetylcholine Muscarinic M1 Receptor: Measurement of IP-One Response (AID 944); conditions: CHO-M1 cells, IP-One HTRF, antagonist mode; series mostly up to 46.1 µM; also: nearly all actives have a fitted effect of over 75% in size; also: potency is read from the fitted curve at half-maximal effect
In short: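 Antagonist mode with rat M1 receptor transfected into CHO cells. Compound is added first for 10 min, carbachol at its EC80 follows for 30 min, and lysis reagents then allow TR-FRET detection of accumulated IP1.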

[8] = qHTS Assay for Identification of Small Molecule Antagonists for Thrombopoietin (TPO) Signaling Pathway (AID 918); conditions: TPO-dependent cell signaling reporter, antagonist mode; also: potency is read from the fitted curve at half-maximal effect; nearly all actives have a fitted effect of over 60% in size
In short: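 Inhibitors of TPO signaling are sought by stimulating IL-3-starved murine Ba/F3 cells (human TPO receptor, Glycoprotein IIb-driven luciferase) with TPO at its EC50 of 26 pM alongside compound. After 24 hrs at 37 C, reporter luminescence is measured.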

[9] = qHTS Assay for Identification of Small Molecule Agonists for Hypoxia Response Element Signaling Pathway (AID 914; active = well fitted activation curve with a large enough effect in the signal ratio, with a control signal flat, not every such curve was filed as active; the % refers to the signal ratio; also: % of control where 0% means no effect); conditions: ME-180 (cervical carcinoma) HRE-bla reporter, beta-lactamase ratio, CoCl2, 17 h; stronger effect = higher value
In short: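 Read-out: CCF4 FRET ratio of 460nm to 530nm emission (excitation 405nm) after 2.5 hours at room temperature, taken from HRE-bla ME-180 cells that had been exposed to compound and EC50 CoCl2 for 17 hours.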

[10] = Cell Viability - LYMP2-001 (AID 921); conditions: LYMP2-001 lymphoblastoid cell viability; series mostly up to 92.2 µM;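 also: 0% = DMSO only and full inhibition = tetraoctylammonium bromide control wells; nearly all actives have a fitted effect of over 70% in size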
In short: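 Cellular ATP loss read by luciferase luminescence after 24 h compound exposure at 37 C in complete medium. LYMP2-001 lymphoblastoid cells, 2500/well; qHTS concentration-response data fitted with Hill equation for AC50.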

Sequence of Muscarinic acetylcholine receptor M1 (Rattus norvegicus) (P08482 whole entry, looked up): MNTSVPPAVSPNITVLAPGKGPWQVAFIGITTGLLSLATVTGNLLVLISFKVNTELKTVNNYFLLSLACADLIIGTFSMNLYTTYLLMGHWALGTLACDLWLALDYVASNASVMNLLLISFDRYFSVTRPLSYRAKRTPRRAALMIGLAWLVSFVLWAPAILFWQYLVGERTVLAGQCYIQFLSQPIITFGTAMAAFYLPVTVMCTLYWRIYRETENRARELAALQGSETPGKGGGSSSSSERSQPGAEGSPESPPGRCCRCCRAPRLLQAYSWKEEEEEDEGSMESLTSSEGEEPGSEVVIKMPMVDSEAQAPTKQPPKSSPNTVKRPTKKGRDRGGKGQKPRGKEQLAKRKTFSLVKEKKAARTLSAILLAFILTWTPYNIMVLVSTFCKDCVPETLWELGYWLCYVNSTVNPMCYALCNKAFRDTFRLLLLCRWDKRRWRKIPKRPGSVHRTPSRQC
Sequence of Cytochrome P450 2C19 (Homo sapiens) (P33261 whole entry, looked up): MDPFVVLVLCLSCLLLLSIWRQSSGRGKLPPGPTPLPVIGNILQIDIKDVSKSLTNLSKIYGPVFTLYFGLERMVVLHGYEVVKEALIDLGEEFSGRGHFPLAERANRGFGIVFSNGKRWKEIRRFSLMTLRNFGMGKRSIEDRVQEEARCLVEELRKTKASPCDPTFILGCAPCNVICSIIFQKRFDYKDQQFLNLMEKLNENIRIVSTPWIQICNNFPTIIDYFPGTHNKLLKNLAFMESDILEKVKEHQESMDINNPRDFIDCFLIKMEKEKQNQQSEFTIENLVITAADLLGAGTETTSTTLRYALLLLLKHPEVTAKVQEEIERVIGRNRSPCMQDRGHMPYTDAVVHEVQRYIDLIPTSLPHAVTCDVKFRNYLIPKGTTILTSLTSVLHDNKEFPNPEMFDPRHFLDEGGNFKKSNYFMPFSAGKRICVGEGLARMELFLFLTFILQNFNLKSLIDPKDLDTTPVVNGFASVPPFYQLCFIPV
Sequence of Pyruvate kinase (Leishmania mexicana) (Q27686 2-499 E452W): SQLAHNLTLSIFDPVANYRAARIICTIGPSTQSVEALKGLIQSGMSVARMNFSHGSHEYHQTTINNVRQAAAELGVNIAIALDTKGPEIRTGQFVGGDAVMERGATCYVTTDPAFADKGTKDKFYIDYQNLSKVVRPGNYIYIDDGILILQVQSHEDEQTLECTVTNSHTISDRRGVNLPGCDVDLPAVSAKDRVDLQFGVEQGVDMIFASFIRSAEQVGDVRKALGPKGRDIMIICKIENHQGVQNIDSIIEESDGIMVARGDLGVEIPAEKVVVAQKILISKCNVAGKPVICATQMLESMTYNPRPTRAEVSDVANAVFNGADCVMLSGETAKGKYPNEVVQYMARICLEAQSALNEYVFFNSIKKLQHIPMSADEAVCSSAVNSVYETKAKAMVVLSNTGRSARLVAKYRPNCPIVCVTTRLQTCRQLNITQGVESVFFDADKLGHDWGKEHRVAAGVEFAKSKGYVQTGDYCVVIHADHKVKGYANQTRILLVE

C#CCN(C)CCCOc1ccc(Cl)cc1Cl
inactive: Potency [2]
active: Potency [1] 5.01 µM and 2.51 µM

CCCN(CCC)CCc1cccc2c1CC(=O)N2
active: Potency [6] 17.8 µM
inactive: outcome [3] | outcome [4] | outcome [5] | Potency [2]

FC(F)(F)c1ccccc1-n1ccnc1
inactive: outcome [3] | outcome [4] | outcome [5] | Potency [7] | Potency [2]

Cc1ccc(=O)n(-c2ccccc2)c1
inactive: Potency [1] | outcome [4] | Potency [6] | Potency [7] | Potency [2]

C[n+]1cc2c3c(ccc2c2ccc4cc5c(cc4c21)OCO5)OCO3
active: Potency [1] 6.31 µM | Potency [8] 1 µM | Potency [7] 12.6 µM | Potency [2] 10 µM
inactive: outcome [3] | outcome [5]

Nc1nc(N)c2nc(-c3ccccc3)c(N)nc2n1
inactive: outcome [3] | outcome [4] | outcome [5] | Potency [7]

CN1CCN(C2=Nc3ccccc3Oc3ccc(Cl)cc32)CC1
inactive: outcome [3] | outcome [4] | outcome [5] | Potency [2]
active: Potency [6] 0.282 µM | Potency [7] 3.16 µM

O=C(CCNNC(=O)c1ccncc1)NCc1ccccc1
inactive: Potency [1] | outcome [4] | Potency [6] | Potency [7] | Potency [2]

c1cnc(N2CCN(Cc3ccc4c(c3)OCO4)CC2)nc1
active: Potency [1] 2 µM and 631 nM | Potency [6] 14.1 µM
inactive: outcome [4] | Potency [2]

CN(C)CCCN1c2ccccc2Sc2ccc(C(F)(F)F)cc21
inactive: outcome [3] | activation [9] 12.9% | outcome [5] | Potency [2]
active: Potency [6] 0.158 µM | Potency [7] 1 µM

CN(C(=O)CCCOc1ccc2[nH]c(=O)ccc2c1)C1CCCCC1
inactive: Potency [1] | outcome [4] | Potency [2]

CN(C)CCOC(=O)COc1ccc(Cl)cc1
inactive: Potency [1] | outcome [3] | outcome [4] | outcome [5] | Potency [6] | Potency [7] | Potency [2]

CCCCNC(=O)NS(=O)(=O)c1ccc(C)cc1
inactive: Potency [1] | outcome [3] | outcome [10] | outcome [5] | Potency [7] | Potency [2]

CN=C(NC#N)NCCSCc1nc[nH]c1C
inactive: Potency [1] | outcome [3] | outcome [4] | outcome [10] | outcome [5] | Potency [7] | Potency [2]

C[C@H](CS)C(=O)N1CCC[C@H]1C(=O)O
inactive: Potency [1] | Potency [2]

Cc1scc2c1N(C(=O)CN1CCN(C)CC1)c1ccccc1NC2=O
inactive and 3.98 µM (active): Potency [1]
active: Potency [6] 0.0316 µM | Potency [7] 0.0282 µM
inactive: outcome [3] | outcome [4] | outcome [5] | Potency [2]

COc1ccc2c(c1OC)C(=O)O[C@@H]2[C@H]1c2c(cc3c(c2OC)OCO3)CCN1C
active: Potency [1] 0.158 µM

Cc1nc2ccccn2c(=O)c1CCN1CCC(C(=O)c2ccc(F)cc2)CC1
active: Potency [7] 8.91 µM
inactive: Potency [1] | outcome [3] | outcome [5] | Potency [2]

CCO/C([O-])=N/c1c[n+](N2CCOCC2)no1
inactive: Potency [1] | outcome [3] | outcome [4] | outcome [5] | Potency [6] | Potency [2]

Cc1nc2c([nH]1)c(=O)n(C)c(=O)n2Cc1ccco1
inactive: Potency [1] | outcome [4] | Potency [7] | Potency [2]

CC(C)[N+](C)(CCOC(=O)C1c2ccccc2Oc2ccccc21)C(C)C
active: Potency [6] 0.0112 µM | Potency [7] 0.001 µM
inactive: outcome [3] | outcome [4] | outcome [5] | Potency [2]

NC(N)=NC(=O)Cc1c(Cl)cccc1Cl
inactive: outcome [4] | Potency [7] | Potency [2]
active: Potency [1] 0.251 µM

N[C@@H](COP(=O)(O)O)C(=O)O
inactive: Potency [1] | outcome [4] | Potency [6] | Potency [7] | Potency [2]

CC1=C(C)C(=O)C(CCCCC#CCCCC#CCO)=C(C)C1=O
inactive: outcome [4] | Potency [6] | Potency [2]
active: Potency [1] 5.01 µM

COc1cc(Cc2cnc(N)nc2N)cc(OC)c1OC
inactive: outcome [3] | outcome [4] | outcome [10] | outcome [5] | Potency [7] | Potency [2]

CC1=NS(=O)(=O)c2cc(Cl)ccc2N1
inactive: Potency [1] | outcome [3] | outcome [4] | outcome [5] | Potency [2]

C[N+](C)(C)CCOC(N)=O
inactive: Potency [1] | outcome [3] | outcome [4] | outcome [5] | Potency [2]

CC(=O)Nc1nnc(S(N)(=O)=O)s1
inactive: Potency [1] | outcome [3] | activation [9] 10.9% and -10.2% and -6.49% | outcome [4] | outcome [5] | Potency [2]

NC(=O)N1c2ccccc2C=Cc2ccccc21
inactive: Potency [1] | outcome [3] | activation [9] -7.9% and -9.09% and -6.88% | outcome [4] | outcome [10] | outcome [5] | Potency [2]

CCn1cc(C(=O)O)c(=O)c2cc3c(cc21)OCO3
inactive: outcome [3] | outcome [4] | outcome [5] | Potency [7] | Potency [2]

COc1ccc(CN(CCN(C)C)c2ccccn2)cc1
inactive: outcome [3] | outcome [4] | outcome [10] | outcome [5] | Potency [2]
